In the supplement of paper PMC3334620:
Over roughly 33,000 sequences, “E-score (-0.5 to 0.5)” has its median near -0.035; the highest 2% begin near 0.34. This is one part of a sample in which the highest values are shown more often than they occur.

Biological target: T1, Mot3 (UniProt P54785)
T1 sequence: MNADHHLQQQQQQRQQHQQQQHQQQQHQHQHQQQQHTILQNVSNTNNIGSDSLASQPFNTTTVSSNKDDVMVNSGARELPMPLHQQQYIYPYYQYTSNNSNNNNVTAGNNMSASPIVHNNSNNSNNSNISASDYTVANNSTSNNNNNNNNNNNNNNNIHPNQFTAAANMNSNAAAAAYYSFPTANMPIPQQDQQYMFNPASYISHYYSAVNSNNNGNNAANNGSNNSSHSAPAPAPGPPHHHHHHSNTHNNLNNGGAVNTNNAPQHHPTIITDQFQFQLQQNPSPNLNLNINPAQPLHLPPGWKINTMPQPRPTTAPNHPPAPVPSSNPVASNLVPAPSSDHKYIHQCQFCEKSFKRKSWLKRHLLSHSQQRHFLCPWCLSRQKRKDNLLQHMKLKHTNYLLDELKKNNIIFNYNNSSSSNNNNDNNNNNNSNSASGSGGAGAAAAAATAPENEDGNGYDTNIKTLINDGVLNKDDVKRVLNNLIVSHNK
Assay: PBM E-score (8-mer binding enrichment) (E-score (-0.5 to 0.5)); higher = stronger / more preferred TF binding
Conditions: protein concentration: 200 nM; construct: GST-full length
Summary of the method: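 E-scores (a modified Wilcoxon-Mann-Whitney statistic) were assigned by the Universal PBM Analysis Suite to every ungapped eight-base word pooled with its reverse complement. The input came from universal all-10-mer Agilent arrays made double-stranded by primer extension and probed with GST-tagged yeast transcription factors at about 100-200 nM. Fluorescent anti-GST detected bound protein, and masliner normalised the scans.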

Sequence | PBM E-score
AGAGAAAA | -0.0157
CCATGTTA | 0.339
GTGAGAGA | 0.0715
AGTATCGA | 0.122
CTTGTTAA | 0.355
AAACGTGA | 0.178
ATTTCCTC | -0.0476
GTGTACAC | 0.344
ACGCCTAC | 0.0133
AAAAGGAC | 0.171
AAAGGCAG | 0.282
CCAAGACG | -0.236
TAAAGCTA | 0.19
AACAGGCA | 0.484
CGTAGGCA | 0.487
AATGCCTC | -0.0227
CATACATG | 0.291
GGCGCATA | -0.113
TACACAAA | 0.369
AACACGTC | 0.316
AAATGCCC | -0.192
GGGTACAA | -0.012

Sequence | PBM E-score
GTATTCCA | 0.0481
GACTAATC | -0.182
AGACATGC | 0.0904
AACAGGTA | 0.269
CAAGGTGC | 0.0747
CCAGGAAC | 0.406
CATTGGAG | -0.179
CCATGTAC | 0.327
GATCTAGC | -0.194
AGGGTCCA | -0.297
GTACATAA | 0.306
AATTTCCC | -0.164
TAGAGAAA | -0.0644
GACGCAAC | -0.0695
CGCGTGAA | 0.172
ATAAGATA | 0.0848
CCCATGGA | -0.187
AGTGTTAA | 0.264
AATGCCCG | -0.316
GAATACAC | 0.363
CTGCAGGC | 0.406
CTGCAGCA | -0.0262

Sequence | PBM E-score
AGCATGTG | 0.179
ACGCCAAG | -0.0211
CCCTGTTA | 0.12
ACCTACAC | 0.258
GAGAAATC | -0.077
TCTCAGAA | -0.0878
AGTAGGCC | -0.1
ACACGCGT | 0.36
CATAGGCC | 0.135
GGTAAACA | 0.323
GACAACAC | 0.261
TGGGCAAA | -0.0148
CTGCCTAA | 0.258
GAATTACC | 0.0992
GCGCAAGC | -0.172
ATTACGCA | 0.354
AGGCACAC | 0.487
GCGTAATA | 0.308
GAGATTGA | -0.0729
GACTGTAA | 0.147
GCCTTTAA | 0.322
GCATTACC | 0.0719

Sequence | PBM E-score
AAATTACT | 0.138
TATACGCA | 0.272
ATAGGAAA | 0.429
GCGCCTAC | 0.358
CAGGTCAG | -0.242
CCCAGATC | -0.111
ACCTGTTA | 0.167
AAACATGT | 0.374
CAAGGCCA | 0.0593
GGTGCCGA | 0.0164
GCCTGCGA | 0.35
CGCATGTC | 0.146
CCCAGGAG | -0.207
ACTCGCCC | -0.179
ACATGATG | 0.241
GTCATGCA | 0.0879
AGTCTATA | -0.0584
GGAGCCAA | -0.117
CGTTTAGA | 0.0393
GACCTACA | 0.045
